Experimental data reported in PubChem BioAssay (EPA / NIEHS).
Inconclusive results are not listed. The source made the active and inactive calls. Rule for the calls, unless noted: active = hit-call score of the fitted dose curve at least 0.9, where 1 is the maximum; inactive = score below 0.9.

Experiments:
[1] = molecular target: Paired box protein Pax-6 (Homo sapiens) (UniProt P26367); test: ATG_Pax6_CIS: Attagene CIS-FACTORIAL HepG2 Assay for human Paired Box 6 (PAX6) (AID 2282956); details: HepG2 CIS-FACTORIAL PAX6 reporter transcription, RNA readout; actives raise or lower the signal
Method in brief: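 HepG2 cells transiently transfected with multiplexed cis-promoter reporter units (endogenous TF activity) were dosed for 24 h. Reporter mRNA was quantified by RT-PCR, 6-FAM labeling, HpaI digestion and capillary electrophoresis; bidirectional fitting versus DMSO baseline.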

[2] = ATG_PXRE_CIS: Attagene CIS-FACTORIAL HepG2 Assay for human Pregnane X Receptor Element (PXRE) (AID 2282957); details: HepG2 Attagene CIS-FACTORIAL PXRE reporter, mRNA; actives raise or lower the signal
Method in brief: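 Multiplexed cis-reporter assay in transiently transfected human HepG2 cells; 24 h chemical exposure. Reporter transcripts quantified by RT-PCR with fluorescent labeling and capillary electrophoresis.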

[3] = ATG_PPRE_CIS: Attagene CIS-FACTORIAL HepG2 Assay for human Peroxisome Proliferator-activated Response Element (PPRE) (AID 2282958); details: HepG2 PPRE cis-element reporter, Attagene transcription factor profiling; actives raise or lower the signal
Method in brief: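 DMSO served as negative control and baseline for bidirectional curve fitting. Signal came from PPRE-regulated reporter mRNA in HepG2 cells, measured 24 h post-dosing by RT-PCR, 6-FAM primer extension and capillary electrophoresis.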

[4] = ATG_RORE_CIS: Attagene CIS-FACTORIAL HepG2 Assay for human RAR-related Orphan Receptor Element (RORE) (AID 2282959); details: HepG2 Attagene cis-factorial RORE reporter, mRNA; actives raise or lower the signal
Method in brief: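 Transfect HepG2 with MRTUs; treat 24 h; extract RNA; RT with oligo(dT); PCR with reporter-specific primers; 6-FAM primer extension; HpaI digest 2 h at 37 C; capillary electrophoresis. Fit vs DMSO, bidirectional.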

[5] = ATG_Sox_CIS: Attagene CIS-FACTORIAL HepG2 Assay for human SRY-box transcription factor (SOX) (AID 2282960); details: HepG2 Attagene cis-factorial SOX reporter, mRNA; actives raise or lower the signal
Method in brief: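 Fluorescence-labelled cDNA fragments from reporter transcripts, sized by CE, give the signal. Cells: HepG2, transiently transfected with cis-regulated reporter units. Exposure 24 h; DMSO negative control; bidirectional curve fitting.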

[6] = molecular target: Transcription factor Sp1 (Homo sapiens) (UniProt P08047); test: ATG_Sp1_CIS: Attagene CIS-FACTORIAL HepG2 Assay for human Specificity Protein 1 (Sp1) (AID 2282961); details: HepG2 Sp1 cis-reporter transcription, actives raise or lower the signal
Method in brief: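 Chemicals are dosed onto HepG2 cells transfected with multiple cis-promoter reporter constructs, and after 24 h reporter RNA is reverse-transcribed, PCR-amplified and resolved by capillary electrophoresis for fluorescence quantitation; activity is scored up or down against DMSO.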

[7] = ATG_SREBP_CIS: Attagene CIS-FACTORIAL HepG2 Assay for human Sterol Regulatory Element Binding (SREBP) (AID 2282962); details: HepG2 Attagene cis-factorial SREBP reporter, mRNA; actives raise or lower the signal
Method in brief: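 HepG2 cells transiently transfected with multiplexed cis-element reporter units report endogenous transcription factor activity. After 24 h of chemical exposure, reporter mRNA was quantified by RT-PCR, 6-FAM labelling, HpaI digestion and capillary electrophoresis; bidirectional fits used DMSO as baseline.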

[8] = molecular target: Signal transducer and activator of transcription 3 (Homo sapiens) (UniProt P40763); test: ATG_STAT3_CIS: Attagene CIS-FACTORIAL HepG2 Assay for human Signal Transducer and Activator of Transcription 3 (STAT3) (AID 2282963); details: HepG2, Attagene cis-factorial STAT3 reporter transcription; actives raise or lower the signal
Method in brief: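 HepG2 cells transiently transfected with cis-element-driven multiple reporter transcription units; after 24 h chemical exposure, reporter mRNA measured by RT-PCR, 6-FAM primer-extension labelling, HpaI digestion and capillary electrophoresis. Bidirectional fitting versus DMSO baseline.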

[9] = ATG_TA_CIS: Attagene CIS-FACTORIAL HepG2 Assay for human TA Basal Promoter (AID 2282964); details: HepG2 Attagene CIS-factorial TA basal promoter reporter; actives raise or lower the signal
Method in brief: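 Cis-factorial format in HepG2: reporters report endogenous factors, not chimeric Gal4 fusions. After 24 h treatment, reporter transcripts were measured by RT-PCR-capillary electrophoresis fluorescence, analysed bidirectionally versus DMSO.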

[10] = ATG_TCF_b_cat_CIS: Attagene CIS-FACTORIAL HepG2 Assay for human T-Cell-Factor with beta-catenin (TCF/b-cat) (AID 2282965); details: HepG2 TCF/beta-catenin cis-reporter transcription, actives raise or lower the signal
Method in brief: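 HepG2 cells transiently transfected with multiple cis-promoter-regulated reporter transcription units, so endogenous transcription factor activity is measured. Reporter mRNA read 24 hours after dosing by RT-PCR, fluorescent labelling and capillary electrophoresis; bidirectional fitting against DMSO.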

[11] = ATG_TAL_CIS: Attagene CIS-FACTORIAL HepG2 Assay for human TAL Basal Promoter (AID 2282966); details: HepG2 Attagene cis-factorial TAL promoter reporter; actives raise or lower the signal;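 note: background control endpoint measuring basal TAL promoter reporter mRNA not a specific factor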
Method in brief: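 Steps: transfect HepG2 with multiple reporter transcription units; dose 24 h; isolate RNA, reverse-transcribe, PCR-amplify, label with 6-FAM, digest with HpaI; resolve by capillary electrophoresis. Bidirectional fitting against DMSO baseline.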

[12] = ATG_TGFb_CIS: Attagene CIS-FACTORIAL HepG2 Assay for human Transforming Growth Factor (TGF) (AID 2282967); details: HepG2 Attagene CIS TGFb reporter, mRNA transcription; actives raise or lower the signal
Method in brief: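 Multiplexed cis-reporter HepG2 system, 24 h treatment; mRNA induction read by fluorescence after RT-PCR and CE; DMSO negative control, bidirectional curve fitting.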

[13] = ATG_VDRE_CIS: Attagene CIS-FACTORIAL HepG2 Assay for human Vitamin D Receptor Element (VDRE) (AID 2282968); details: HepG2 VDRE cis-reporter transcription, actives raise or lower the signal
Method in brief: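 HepG2 cells transiently transfected with cis-element reporter units, dosed 24 h; reporter mRNA measured by RT-PCR, 6-FAM labeling, HpaI digestion and capillary electrophoresis. Activity fitted bidirectionally against DMSO baseline.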

[14] = molecular target: Nuclear receptor subfamily 1 group I member 3 (Homo sapiens) (UniProt Q14994); test: ATG_CAR_TRANS: Attagene TRANS-FACTORIAL HepG2 Assay for human Constitutive Androstane Receptor (CAR) (AID 2282969; active = hit-call score of the fitted dose curve at least 0.9, where 1 is the maximum;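 note: activators raise reporter mRNA above DMSO so AC50 marks induction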); details: HepG2 Attagene TRANS-FACTORIAL CAR reporter
Method in brief: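 HepG2 cells transiently transfected with multiplexed GAL4-UAS reporter units expressing chimeric NR-Gal4 proteins; compound exposure 24 h. Reporter mRNA measured by RT-PCR, 6-FAM labelling, HpaI digestion and capillary electrophoresis; gain-of-signal fitted against DMSO baseline.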

[15] = molecular target: X-box-binding protein 1 (Homo sapiens) (UniProt P17861); test: ATG_Xbp1_CIS: Attagene CIS-FACTORIAL HepG2 Assay for human X-box Binding Protein 1 (XBP1) (AID 2282972); details: HepG2 XBP1 cis-element reporter, Attagene multiplex; actives raise or lower the signal
Method in brief: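 HepG2 cells transiently transfected with cis-regulated multiple reporter transcription units; endogenous transcription factor activity measured 24 hours after chemical dosing. Reporter mRNA quantified by RT-PCR, 6-FAM primer extension, HpaI digestion and capillary electrophoresis; bidirectional fitting versus DMSO.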

[16] = ATG_M_19_TRANS: Attagene TRANS-FACTORIAL HepG2 Assay for M19 Transcription Factor (Internal Marker) (AID 2282974; active = hit-call score of the fitted dose curve at least 0.9, where 1 is the maximum); details: HepG2 Attagene TRANS-FACTORIAL M19 internal marker reporter
Method in brief: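 Multiplexed TRANS format: HepG2 liver cells bearing transient GAL4-UAS reporter units, chemical treatment 24 h, reporter transcripts quantified by RT-PCR plus capillary electrophoresis. DMSO defines baseline.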

[17] = ATG_GAL4_TRANS: Attagene TRANS-FACTORIAL HepG2 Assay for GAL4 (Internal Marker) (AID 2282976; active = hit-call score of the fitted dose curve at least 0.9, where 1 is the maximum); details: HepG2 Attagene TRANS GAL4 internal marker reporter
Method in brief: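 Liver HepG2 line bearing multiplexed GAL4-UAS reporter constructs; 24 h chemical treatment. Transcripts were quantified as fluorescent fragments on capillary electrophoresis after RT-PCR and HpaI cut, with activity fitted upward from DMSO.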

[18] = molecular target: Estrogen-related receptor gamma (Homo sapiens) (UniProt P62508); test: ATG_ERRg_TRANS: Attagene TRANS-FACTORIAL HepG2 Assay for human Estrogen-Related Receptor gamma (ERRg) (AID 2282977; active = hit-call score of the fitted dose curve at least 0.9, where 1 is the maximum;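 note: hits increase reporter signal over DMSO so potencies reflect activators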); details: HepG2 Attagene TRANS reporter, ERRg transactivation
Method in brief: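 HepG2 cells transiently transfected with multiplexed GAL4-UAS reporter units and chimeric NR-Gal4 constructs were exposed to test chemicals for 24 h. Reporter mRNA was measured by RT-PCR, 6-FAM primer extension, HpaI digestion and capillary electrophoresis; gain-of-signal versus DMSO.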

[19] = molecular target: Estrogen receptor (Homo sapiens) (UniProt P03372); test: ATG_ERa_TRANS: Attagene TRANS-FACTORIAL HepG2 Assay for human Estrogen Receptor alpha (ERa) (AID 2282970; active = hit-call score of the fitted dose curve at least 0.9, where 1 is the maximum); details: HepG2 Attagene TRANS ERa GAL4 reporter, mRNA
Method in brief: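 Multiplexed cell-based reporter format in HepG2: chimeric ERa-Gal4 protein drives GAL4-UAS reporter transcription. Fluorescent reporter mRNA quantified by capillary electrophoresis 24 hours after dosing; endpoint fitted as signal gain against DMSO.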

[20] = molecular target: Steroid hormone receptor ERR1 (Homo sapiens) (UniProt P11474); test: ATG_ERRa_TRANS: Attagene TRANS-FACTORIAL HepG2 Assay for human Estrogen-Related Receptor alpha (ERRa) (AID 2282971; active = hit-call score of the fitted dose curve at least 0.9, where 1 is the maximum); details: HepG2 Attagene TRANS reporter, ERRa transactivation
Method in brief: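 Signal gain relative to DMSO for an ERRa-Gal4 chimeric receptor, read as reporter mRNA by RT-PCR/capillary electrophoresis. Human HepG2 liver cells, transient multiplex reporter transfection, 24 h chemical exposure.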

Measured: AC50

X-box-binding protein 1 (Homo sapiens), sequence (P17861 whole entry, looked up): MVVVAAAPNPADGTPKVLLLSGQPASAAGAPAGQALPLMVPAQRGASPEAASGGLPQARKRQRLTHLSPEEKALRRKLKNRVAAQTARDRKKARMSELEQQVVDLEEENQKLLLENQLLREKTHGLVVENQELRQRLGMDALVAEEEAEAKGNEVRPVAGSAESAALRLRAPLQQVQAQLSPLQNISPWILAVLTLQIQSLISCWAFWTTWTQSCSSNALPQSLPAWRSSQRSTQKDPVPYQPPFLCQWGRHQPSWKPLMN
Signal transducer and activator of transcription 3 (Homo sapiens), sequence (P40763 whole entry, looked up): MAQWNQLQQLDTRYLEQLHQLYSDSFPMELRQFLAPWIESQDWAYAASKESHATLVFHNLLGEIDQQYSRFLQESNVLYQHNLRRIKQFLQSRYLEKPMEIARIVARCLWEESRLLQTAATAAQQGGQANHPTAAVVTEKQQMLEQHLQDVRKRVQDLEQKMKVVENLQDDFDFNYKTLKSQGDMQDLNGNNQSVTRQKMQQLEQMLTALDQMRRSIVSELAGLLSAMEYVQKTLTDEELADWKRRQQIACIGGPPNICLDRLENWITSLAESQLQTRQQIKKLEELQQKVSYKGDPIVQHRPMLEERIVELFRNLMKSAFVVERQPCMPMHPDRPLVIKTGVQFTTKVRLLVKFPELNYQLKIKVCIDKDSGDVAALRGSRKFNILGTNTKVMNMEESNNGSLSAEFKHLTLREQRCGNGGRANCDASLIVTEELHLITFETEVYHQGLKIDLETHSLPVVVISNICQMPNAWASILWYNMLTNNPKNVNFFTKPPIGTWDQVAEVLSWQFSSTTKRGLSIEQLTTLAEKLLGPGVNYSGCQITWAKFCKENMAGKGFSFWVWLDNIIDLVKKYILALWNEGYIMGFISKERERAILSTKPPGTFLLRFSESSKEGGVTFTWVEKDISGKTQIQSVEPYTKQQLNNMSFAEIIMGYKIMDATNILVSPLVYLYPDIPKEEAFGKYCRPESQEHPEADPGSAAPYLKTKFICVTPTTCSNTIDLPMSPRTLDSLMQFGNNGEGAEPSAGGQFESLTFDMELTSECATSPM
Nuclear receptor subfamily 1 group I member 3 (Homo sapiens), sequence (Q14994 whole entry, looked up, the tested form may be a part): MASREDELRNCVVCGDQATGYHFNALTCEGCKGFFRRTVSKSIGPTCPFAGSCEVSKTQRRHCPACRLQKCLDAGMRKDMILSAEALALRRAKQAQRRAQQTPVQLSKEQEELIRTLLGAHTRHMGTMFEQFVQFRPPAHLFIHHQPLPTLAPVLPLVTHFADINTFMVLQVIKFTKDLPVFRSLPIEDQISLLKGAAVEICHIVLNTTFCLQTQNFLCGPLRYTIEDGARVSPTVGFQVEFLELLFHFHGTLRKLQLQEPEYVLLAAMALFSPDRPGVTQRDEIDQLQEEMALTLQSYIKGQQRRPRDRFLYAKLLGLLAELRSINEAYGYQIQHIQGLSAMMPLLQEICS
Transcription factor Sp1 (Homo sapiens), sequence (P08047 whole entry, looked up): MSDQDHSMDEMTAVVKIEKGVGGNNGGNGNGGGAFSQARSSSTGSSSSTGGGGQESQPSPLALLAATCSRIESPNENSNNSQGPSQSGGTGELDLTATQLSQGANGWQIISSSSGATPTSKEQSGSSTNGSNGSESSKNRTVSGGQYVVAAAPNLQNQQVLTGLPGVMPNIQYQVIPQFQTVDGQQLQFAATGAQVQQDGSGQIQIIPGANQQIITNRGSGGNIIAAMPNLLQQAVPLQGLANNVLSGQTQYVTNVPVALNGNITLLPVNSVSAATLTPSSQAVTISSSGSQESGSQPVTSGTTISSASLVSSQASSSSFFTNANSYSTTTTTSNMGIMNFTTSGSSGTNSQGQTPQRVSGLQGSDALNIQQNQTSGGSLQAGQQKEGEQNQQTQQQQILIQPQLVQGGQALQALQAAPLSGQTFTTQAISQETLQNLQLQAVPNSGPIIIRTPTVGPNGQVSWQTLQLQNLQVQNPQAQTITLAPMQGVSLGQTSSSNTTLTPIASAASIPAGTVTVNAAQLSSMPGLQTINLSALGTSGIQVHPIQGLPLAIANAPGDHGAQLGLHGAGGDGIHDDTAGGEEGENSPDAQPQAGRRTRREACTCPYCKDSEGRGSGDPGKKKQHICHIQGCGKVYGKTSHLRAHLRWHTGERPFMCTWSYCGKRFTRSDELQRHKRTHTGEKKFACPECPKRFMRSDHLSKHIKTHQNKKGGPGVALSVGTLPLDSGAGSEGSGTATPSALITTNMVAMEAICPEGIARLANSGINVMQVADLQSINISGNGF
Estrogen-related receptor gamma (Homo sapiens), sequence (P62508 whole entry, looked up, the tested form may be a part): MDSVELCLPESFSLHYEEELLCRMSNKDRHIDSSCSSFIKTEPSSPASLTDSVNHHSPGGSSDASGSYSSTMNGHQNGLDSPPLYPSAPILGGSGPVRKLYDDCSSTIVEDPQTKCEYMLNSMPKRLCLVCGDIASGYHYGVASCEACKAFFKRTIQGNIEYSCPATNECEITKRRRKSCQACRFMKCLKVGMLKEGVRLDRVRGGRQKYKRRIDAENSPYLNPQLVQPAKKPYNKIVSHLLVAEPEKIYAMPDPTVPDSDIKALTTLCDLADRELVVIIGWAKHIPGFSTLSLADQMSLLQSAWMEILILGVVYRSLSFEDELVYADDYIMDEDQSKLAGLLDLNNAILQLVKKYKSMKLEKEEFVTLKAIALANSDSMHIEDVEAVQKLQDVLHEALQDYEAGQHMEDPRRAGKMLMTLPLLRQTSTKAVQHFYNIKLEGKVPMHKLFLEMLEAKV
Paired box protein Pax-6 (Homo sapiens), sequence (P26367 whole entry, looked up): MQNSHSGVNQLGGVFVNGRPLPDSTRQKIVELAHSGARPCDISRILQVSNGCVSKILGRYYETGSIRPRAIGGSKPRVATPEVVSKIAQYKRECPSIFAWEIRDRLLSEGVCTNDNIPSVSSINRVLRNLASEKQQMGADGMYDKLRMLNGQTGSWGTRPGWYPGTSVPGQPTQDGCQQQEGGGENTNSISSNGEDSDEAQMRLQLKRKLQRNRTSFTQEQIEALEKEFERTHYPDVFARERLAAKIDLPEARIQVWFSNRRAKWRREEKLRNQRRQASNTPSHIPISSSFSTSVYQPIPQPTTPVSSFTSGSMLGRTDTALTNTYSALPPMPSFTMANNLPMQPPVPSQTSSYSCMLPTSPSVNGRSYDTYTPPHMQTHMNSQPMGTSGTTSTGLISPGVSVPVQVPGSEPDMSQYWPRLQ
Estrogen receptor (Homo sapiens), sequence (P03372 whole entry, looked up, the tested form may be a part): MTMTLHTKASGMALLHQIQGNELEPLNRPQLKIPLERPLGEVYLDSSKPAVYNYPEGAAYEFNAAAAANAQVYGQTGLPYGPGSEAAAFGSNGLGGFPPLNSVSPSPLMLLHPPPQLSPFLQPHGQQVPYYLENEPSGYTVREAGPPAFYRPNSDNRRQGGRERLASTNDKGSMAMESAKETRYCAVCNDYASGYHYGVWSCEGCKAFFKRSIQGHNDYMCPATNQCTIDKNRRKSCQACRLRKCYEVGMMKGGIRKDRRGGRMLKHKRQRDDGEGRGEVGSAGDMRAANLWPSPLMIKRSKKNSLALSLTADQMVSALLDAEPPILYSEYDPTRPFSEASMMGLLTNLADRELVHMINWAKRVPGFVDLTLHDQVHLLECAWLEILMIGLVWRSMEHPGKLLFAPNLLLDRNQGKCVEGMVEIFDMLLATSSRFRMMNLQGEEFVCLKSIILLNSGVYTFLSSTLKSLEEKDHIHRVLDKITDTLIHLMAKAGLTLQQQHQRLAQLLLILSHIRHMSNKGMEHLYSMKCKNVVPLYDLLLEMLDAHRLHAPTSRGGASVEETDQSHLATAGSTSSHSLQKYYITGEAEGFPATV
Steroid hormone receptor ERR1 (Homo sapiens), sequence (P11474 whole entry, looked up, the tested form may be a part): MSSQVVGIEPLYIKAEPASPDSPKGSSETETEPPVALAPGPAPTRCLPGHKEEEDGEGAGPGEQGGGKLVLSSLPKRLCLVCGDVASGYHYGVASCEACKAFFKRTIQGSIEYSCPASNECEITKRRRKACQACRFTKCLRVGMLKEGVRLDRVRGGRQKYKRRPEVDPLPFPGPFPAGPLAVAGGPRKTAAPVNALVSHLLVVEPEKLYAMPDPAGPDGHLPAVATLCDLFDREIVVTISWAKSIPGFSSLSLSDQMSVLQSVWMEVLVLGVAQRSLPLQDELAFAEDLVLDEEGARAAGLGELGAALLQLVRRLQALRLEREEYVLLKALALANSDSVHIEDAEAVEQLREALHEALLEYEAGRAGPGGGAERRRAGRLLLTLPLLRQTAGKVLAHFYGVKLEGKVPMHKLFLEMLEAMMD

C=CC(=O)OCC(O)COc1ccccc1 (stereo not drawn)
active: [1] 41.2 µM | [5] 26.3 µM | [13] 26.2 µM | [15] 24.3 µM
not listed: [16] | [17] | [18] | [19] | [20]
inactive: all other assays above

CCCCC(CC)COCCC#N (stereo not drawn)
active: [2] 27.9 µM
not listed: [16] | [17] | [18] | [19] | [20]
inactive: all other assays above

COC(=O)OC
not listed: [19] | [20]
inactive: all other assays above

CCCCC(CC)COC(=O)/C=C\C(=O)OCC(CC)CCCC (stereo not drawn)
active: [2] 4.85 µM | [3] 100 µM | [4] 100 µM
not listed: [19] | [20]
inactive: all other assays above

CCCCC/C=C/C=C/C=O
active: [1] 100 µM | [2] 26.6 µM
not listed: [16] | [18] | [19] | [20]
inactive: all other assays above

CC(C)CCCCCCCOC(=O)c1ccc(C(=O)OCCCCCCCC(C)C)c(C(=O)OCCCCCCCC(C)C)c1
active: [2] 42.7 µM
not listed: [17] | [18] | [19] | [20]
inactive: all other assays above

Nc1cc(Cl)c(O)c(Cl)c1
active: [1] 136 µM | [2] 24.8 µM | [3] 45.3 µM | [4] 60.2 µM | [7] 130 µM | [10] 64.2 µM | [13] 70.7 µM
not listed: [14] | [17]
inactive: all other assays above

N#Cc1ccc(CC(=NNC(=O)Nc2ccc(OC(F)(F)F)cc2)c2cccc(C(F)(F)F)c2)cc1
not listed: [18] | [19] | [20]
inactive: all other assays above
